High-throughput results (PubChem BioAssay)
FECH block – inhibitors of human ferrochelatase, primary screen, biochemical, purified FECH, Ni-mesoporphyrin absorbance. Ferrochelatase, mitochondrial (Homo sapiens), P22830. Ni-mesoporphyrin absorbance 550 nm. calls only at 10 µM (by protocol). 3.3% of 20,000 active. AID 1671448, 2021;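 active means enzyme reaction rate more than 3 SD below the solvent-only control wells on the same plate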;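 further: lower slope than DMSO wells means FECH inhibition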
Target sequence (P22830 whole entry, looked up): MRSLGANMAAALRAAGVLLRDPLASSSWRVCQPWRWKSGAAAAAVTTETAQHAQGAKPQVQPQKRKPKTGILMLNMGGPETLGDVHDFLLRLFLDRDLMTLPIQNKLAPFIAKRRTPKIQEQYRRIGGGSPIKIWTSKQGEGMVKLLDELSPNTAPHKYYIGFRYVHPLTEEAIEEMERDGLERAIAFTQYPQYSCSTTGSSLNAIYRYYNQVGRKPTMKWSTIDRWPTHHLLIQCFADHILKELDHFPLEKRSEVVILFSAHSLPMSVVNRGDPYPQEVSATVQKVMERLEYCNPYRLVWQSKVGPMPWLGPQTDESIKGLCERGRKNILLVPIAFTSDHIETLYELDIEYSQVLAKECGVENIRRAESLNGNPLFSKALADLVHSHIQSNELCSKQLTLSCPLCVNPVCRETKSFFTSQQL
* hit, by the source's call; i = inactive; + = active, no number. This excerpt belongs to a sample that is enriched for hits.

SMILES	FECH block
C=C(C)COc1ccc(C(=O)NC(C)Cc2cnccn2)cc1 (configuration not stated)	+
COc1ccc(CNS(=O)(=O)c2cc(N3C(=O)CCS3(=O)=O)ccc2OC)cc1	i
Cc1cccc(NC(=O)CN2CCCN(Cc3ccccc3)S2(=O)=O)c1	i
O=c1c2c(nc3nc(CNc4ccc(Br)cc4)[nH]n13)CCC2	+
CCc1c(C)nc2ncnn2c1Sc1ccc(NC(=O)Cc2ccc(OC)cc2)cc1	i
Cc1cc2ccccc2n1CCC(=O)N(C)Cc1ccco1	i
COc1ccccc1CNc1nc2nc(CNc3ccccc3)cc(=O)n2[nH]1	i
CCc1cc(Sc2ccccc2NC(=O)Cc2cccc(OC)c2)n2nc(C)nc2n1	i
O=C(CN1C(=O)c2cccnc2Sc2ccccc21)NCCc1ccco1	i
Cc1cc(C)cc(-n2c(CN3CCN(S(=O)(=O)c4ccc5c(c4)CCCC5)CC3)nc3cccnc32)c1	i
COc1cccc(NC(=O)CN2CCN(Cc3ccc(F)cc3)S2(=O)=O)c1	i
COc1cc(C(=O)N(Cc2nc3nc(C)cc(C)n3n2)c2cccc(C)c2)cc(OC)c1OC	i
CCc1ccc(-n2c(CN3CCN(S(=O)(=O)c4ccc(C)c(C)c4)CC3)nc3cccnc32)cc1	i
Cc1cc(C)c(S(=O)(=O)N2CCC(n3c(C)nc4cccnc43)CC2)c(C)c1	i
CCOc1ccc(S(=O)(=O)NCc2nc3cccnc3n2Cc2ccccc2OC)cc1	i
Cc1cccc(C(=O)N(Cc2nc3nc(C)cc(C)n3n2)c2ccccc2Cl)c1	i
O=S(=O)(NCCn1c(-c2ccccc2)nc2cccnc21)c1ccc(Cl)cc1	i
Cc1nn(-c2cc(N3CCCC3)ncn2)c(C)c1CCC(=O)NC1CCCCCC1	i
COc1ccc(N2C(=O)CCS2(=O)=O)cc1S(=O)(=O)Nc1cccc(Cl)c1	i
CC(=O)Nc1cccc(NC(=O)c2nc3ccccc3n(C)c2=O)c1	+
Cc1ccc(C2=CC(c3c(F)cccc3Cl)n3nc(NC(=O)c4cccc(Cl)c4)nc3N2)cc1 (configuration not stated)	i
COC(=O)c1cc2c(cc1NC(=O)C1CCN(c3ncnc4c3nc3n4CCCCC3)CC1)OCO2	i
O=C1CC(=O)Nc2cc(S(=O)(=O)N3CCOCC3)ccc2N1	i
O=C(CN1c2ccc(Br)cc2-c2ccccc2S1(=O)=O)NCCN1CCOCC1	i
COCc1cc(CN(C)c2ncnc3[nH]ccc23)[nH]n1	i
SMILES	FECH block
O=C(NCCc1c[nH]c2ccccc12)c1nc[nH]c1C(=O)NCc1ccccc1	+
COc1ccc(-c2ncc3c(=O)n(Cc4ccc(F)cc4)c(=O)n(C)c3n2)cc1	i
CCc1ccc(C2CC(=O)Nc3c2c(-c2ccccc2)nn3C)o1 (configuration not stated)	i
Cc1ccc(C2=CC(c3ccccc3Cl)n3nc(NC(=O)c4cccc(C)c4)nc3N2)cc1 (configuration not stated)	i
Cc1cccc(=O)n1CCCNC(=O)c1cccc(CC2CCNCC2)c1	i
CCCc1c(C)nc2ncnn2c1Sc1ccc(NC(C)=O)cc1	i
CCc1ccc2c(c1)-c1ccccc1S(=O)(=O)N2CC(=O)N1CCN(C)CC1	+
CCc1c(C)nc2ncnn2c1Sc1ccc(NC(=O)Nc2ccc(C)c(F)c2)cc1	+
CCc1c(C)nc2ncnn2c1Sc1ccc(NC(=O)Nc2ccccc2Cl)cc1	i
COc1ccccc1CNC(=O)CN(C)Cc1ncc(C)[nH]1	i
COc1ccc(NC(=O)CN2CCN(Cc3cccc(C)c3)S2(=O)=O)cc1Cl	+
COCCn1c(CNS(=O)(=O)c2ccc(C(C)C)cc2)nc2cccnc21	i
Cc1ccc(N2C(=O)CCS2(=O)=O)cc1S(=O)(=O)N1CCN(c2cccc(C)c2C)CC1	i
CCCCNc1nc(Nc2ccc(OC)cc2)c2cnn(-c3ccccc3)c2n1	i
CCc1cc(Sc2ccc(NC(=O)Nc3ccc(Br)cc3)cc2)n2ncnc2n1	+
Cc1cc(C)cc(C(=O)Nc2cc(C)nn2-c2ncnc3c2cnn3-c2cccc(Cl)c2)c1	+
Cc1ccc(NCc2cc(=O)n3[nH]c(NCc4ccc(F)cc4)nc3n2)cc1	i
O=C1CC2(CCN(C(=O)C/C=C/c3ccccc3)CC2)CN1	i
CCc1ccc(C2=C(C)C(=O)N(CC(=O)NCc3cccs3)S2(=O)=O)cc1	i
Cc1cc(C)c(CN2CCCN(Cc3ccc(Cl)cc3)S2(=O)=O)c(C)c1	i
Cc1ccc(NC(=O)CN2CCN(Cc3ccc(F)cc3)S2(=O)=O)cc1	i
Cc1ccc(NCc2cc(=O)n3[nH]c(-c4ccccc4C)nc3n2)cc1Cl	i
Cc1ccc(N2C(=O)N(Cc3cc(F)cc(F)c3)c3ccccc3S2(=O)=O)cc1	+
CCc1csc(CNC(=O)c2cc(C3CC3)[nH]n2)n1	i
Cc1cc(N(C)C)nc(Nc2ccc(NC(=O)c3ccc(I)cc3)cc2)n1	i
SMILES	FECH block
CC(C)CCNC(=O)c1nc[nH]c1C(=O)N1C[C@@H](C)O[C@@H](C)C1	i
Cc1ncsc1CCN(C)C(=O)c1cn(-c2ccccc2)nn1	i
CCO[C@H]1[C@H](NC(=O)CN2CCOC2=O)c2ccccc2C12CCNCC2	i
Cc1cc2c(cc1O)NC(=O)CC2c1ccc(Oc2ccccc2)nc1 (configuration not stated)	i
CCN1CCN(C(=O)CN2C(=O)C3CCCCN3c3ccc(C(=O)N(C)C)cc32)CC1 (configuration not stated)	i
Cc1ccccc1NCc1cc(=O)n2[nH]c(NCc3ccccc3Cl)nc2n1	+
CN(CCCNC(=O)C1CCCN1c1nnc(N2CCCC2=O)s1)C1CCCCC1 (configuration not stated)	i
C=CCOc1ccc(CN2CCC3(CC2)C(=O)NCCN3C)cc1CC=C	i
CCn1nc(NC(=O)c2ccc(CN3CC4CCC3C4)cc2)cc1C (configuration not stated)	i
CC(C)c1ccc2c(c1)-c1ccccc1S(=O)(=O)N2CC(=O)NCc1cccnc1	+
CCc1cc(N(C)CCc2cn[nH]c2)nc(N2CCOCC2)n1	i
CCc1ccc(NCc2cc(=O)n3[nH]c(NCc4ccc(F)cc4)nc3n2)cc1	i
Cc1ccc(Cl)cc1NC(=O)CC(=O)NCCNc1cccnc1	i
Cc1ccc(-c2nnc(-c3nc(NC4CCCCC4)c4ccccc4n3)o2)cc1	i
CCn1cc(C(=O)N2CCC3(CC2)N=C(c2csc(C)n2)NC3=O)cn1	i
Cc1cc(N(C)C)nc(N2CCN(S(=O)(=O)c3ccc(C)c(C)c3)CC2)n1	i
CCN(CCc1nc2ccc(C)cc2[nH]1)C(=O)c1cnn2cc(CCO)cnc12	i
CNCC(=O)N(C)Cc1cc2cc(F)ccc2[nH]1	i
CCc1c(C)nc2ncnn2c1Sc1ccccc1NC(=O)Cc1ccc(OC)cc1	+
Cc1cccc(NCc2cc(=O)n3[nH]c(NCc4ccccc4Cl)nc3n2)c1C	i
Cc1ccc(C(C)NC(=O)CN2CCC(OCc3cccnc3)CC2)cc1 (configuration not stated)	i
Cc1cccc(S(=O)(=O)N2CCN(c3nc(C)cc(N(C)C)n3)CC2)c1	i
